D2 ag-1: Beta-Arrestin HTS for Positive Allosteric Modulators of the Human D2 Dopamine Receptor: Agonists | D(2) dopamine receptor (Homo sapiens), P14416 | 0.084% of 360,000 active | activation, % (no concentration beside the values) | DiscoveRx PathHunter D2 beta-arrestin, luminescence, 90 min; 100% = 57 uM dopamine signal; in the data active = activation above about 40%
Target sequence (P14416 whole entry, looked up): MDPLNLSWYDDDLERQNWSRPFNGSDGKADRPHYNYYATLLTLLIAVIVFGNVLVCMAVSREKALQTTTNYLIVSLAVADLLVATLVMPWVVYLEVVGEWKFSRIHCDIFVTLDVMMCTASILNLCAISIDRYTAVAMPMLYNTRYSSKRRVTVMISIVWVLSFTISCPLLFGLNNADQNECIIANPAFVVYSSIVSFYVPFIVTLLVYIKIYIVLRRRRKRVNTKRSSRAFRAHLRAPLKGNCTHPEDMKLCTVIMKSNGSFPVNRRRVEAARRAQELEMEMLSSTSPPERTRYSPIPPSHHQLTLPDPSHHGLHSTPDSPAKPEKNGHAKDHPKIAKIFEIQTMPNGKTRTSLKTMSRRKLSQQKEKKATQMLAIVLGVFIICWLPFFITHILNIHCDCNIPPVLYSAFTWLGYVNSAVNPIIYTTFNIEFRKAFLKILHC
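Agonist mode: compounds alone added to overnight-plated D2 PathHunter cells for 90 min at 37 C, with 57 uM final dopamine (EC100) defining full response. Beta-arrestin recruitment detected by chemiluminescent reagent, read after 1 h at ambient temperature.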
D2 ag-2: HTS Assay for Allosteric Agonists of the Human D2 Dopamine Receptor: Primary Screen for Agonists | D(2) dopamine receptor (Homo sapiens), P14416 | HEK293 T-REx D2 cells, calcium flux agonist mode | activation, % at 2 µM | 0.53% of 340,000 active;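 active = activation over 3 SD above normal in the single-dose calcium agonist read, cut at about 30% in these data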
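HEK293 Trex D2 cells, tetracycline-induced, o/n 30 C 5% CO2; no-wash Ca dye, RT 30–90 min; 10-cycle baseline, 23 nl cpd added, kinetic Ca read 180 s; agonist hits = positive Ca response.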
D2 antag: HTS Assay for Allosteric Antagonists of the Human D2 Dopamine Receptor: Primary Screen for Antagonists. D(2) dopamine receptor (Homo sapiens), P14416. HEK293 TREx D2 cells, calcium flux, dopamine EC80. inhibition, % at 10 µM. 2% of 340,000 active. AID 485344, 2010; in the data active = inhibition above about 30%; inactive = below that, where a call was filed
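Calcium flux kinetic readout in an inducible HEK293 TREx D2 line plated overnight at 30 C. After 180 s compound exposure, an EC80 dopamine challenge follows with another 180 s kinetic read to detect antagonism.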
D2 PAM-1: HTS Assay for Positive Allosteric Modulators of the Human D2 Dopamine Receptor: Primary Screen for Potentiators. D(2) dopamine receptor (Homo sapiens), P14416. HEK293 T-REx D2, calcium flux, EC20 dopamine potentiation. potentiation, % at 10 µM. 0.34% of 340,000 active. AID 485347, 2010;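 active = potentiation over 3 SD above the plate norm, cut at about 30% in these data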
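Using a no-wash calcium dye in inducible, force-coupled HEK293 Trex cells expressing D2, we tracked fluorescence each second for 180 s after compound, then for 180 s after EC20 dopamine to detect augmented signalling.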
D2 PAM-2: Beta-Arrestin HTS for Positive Allosteric Modulators of the Human D2 Dopamine Receptor: Potentiators; potentiation, % (no concentration beside the values); 0.23% of 360,000 active; D(2) dopamine receptor (Homo sapiens), P14416; DiscoveRx D2 beta-arrestin cells, luminescence, 90 min; 100% = 57 uM dopamine signal; in the data active = potentiation above about 50%
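D2 cells co-treated with compound plus 50 nM dopamine (EC20) for 90 min at 37 deg C to detect potentiation. Beta-arrestin recruitment was read as enzyme-fragment luminescence after 1 h at ambient temperature. Full response was set by 57 uM dopamine.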
A number is an active result; - = inactive; ? = inconclusive; . = no result given; ! = a repeat was not active. Compounds with a hit are over-represented: about 2.4% of the library has one in this group of screens.

SMILES	D2 ag-1	D2 ag-2	D2 antag	D2 PAM-1	D2 PAM-2
COc1ccc(C2Nc3cccc4cccc(c34)N2)cc1Br	-	.	.	-	54
O=C(CCCCCn1c(=S)[nH]c2ccc(N3CCOCC3)cc2c1=O)NCc1ccccc1	-	-	-	-	-
Cc1ccc(OCCOCCN2CCCCC2)c([N+](=O)[O-])c1	-	-	-	-	-
Cc1cccc(CCNC(=O)C2CCCN(c3ncnc4c3nc3n4CCCCC3)C2)c1 (stereo not drawn)	-	-	-	-	-
COc1ccc(C(C(=O)NCC2CCCO2)N(C(=O)CNC(=O)c2ccco2)c2cc(C)cc(C)c2)cc1OC (stereo not drawn)	-	-	-	34	-
COc1ccccc1N1CCN(C(=O)C(=O)c2cn(CC(=O)N3CCCCCC3)c3ccccc23)CC1	-	-	38	-	-
Cc1nc(SCC(=O)Nc2cccc(Cl)c2)n[nH]1	-	-	-	30.0	-
C[C@@H]1CN([C@H](C)CO)C(=O)c2c(c3ccccc3n2C)-c2ccccc2CO[C@H]1CN(C)C(=O)NC1CCCCC1	-	.	.	.	-
CCOc1ccccc1NC(=O)C(C)n1nnc2sc3c(c2c1=O)CCCC3 (stereo not drawn)	.	-	.	-	.
Cc1cccc(NC(=O)CSc2nc3c(c(=O)[nH]2)CN(Cc2ccc4c(c2)OCO4)CC3)c1C	.	-	.	-	.
COc1ccc(CCNS(=O)(=O)c2cc3c4c(c2)CC(=O)N4CCC3)cc1	-	-	35	-	-
Cc1ccc(S(=O)(=O)N2CCOCC2)cc1NC(=O)CNCc1ccc(Cl)cc1Cl	-	.	.	.	-
CCCCNC(=O)c1sc(=S)n2c1[nH]c(=O)c1ccccc12	-	-	33	-	-
O=C(CCN1CCCCCC1)Nc1cccc(F)c1	-	-	-	-	-
Cn1c(=O)c2c(ncn2CC(=O)Nc2cc(Cl)cc(Cl)c2)n(C)c1=O	.	-	.	-	.
COc1ccccc1NS(=O)(=O)c1cn(C)c(C)n1	.	-	.	-	.
Cc1[nH]c(=O)[nH]c(=O)c1S(=O)(=O)N1CCCC(C(=O)NCCc2ccc(Cl)cc2)C1 (stereo not drawn)	-	-	65	-	-
Cc1ccccc1CS(=O)(=O)CCC(=O)NCCCN1CCN(c2ccccc2F)CC1	-	43	55	-	-
Cc1ccccc1C(=O)NNc1ncnc2c1cnn2-c1cccc(Cl)c1	.	-	.	-	.
CC(=O)Nc1ccc(NC(=O)c2oc3c(c2C)-c2nn(Cc4ccccc4Cl)cc2CC3)cc1	.	-	.	-	.
N#CCCn1cc(CNC2CCC(O)CC2)c2ccccc21 (stereo not drawn)	-	-	-	30.1	-
CSc1ccccc1NC(=O)c1cnc2scc(C)n2c1=O	-	-	-	35.7	-
CC(=O)Nc1ccc(N(C(=O)c2ccco2)C(C(=O)NC2CCCCC2)c2ccccc2)cc1 (stereo not drawn)	-	-	36.7	-	-
Nc1nc(CN2CCN(C(=O)c3ccco3)CC2)nc(Nc2cccc(Cl)c2)n1	?	38	-	-	-
COc1ccc(OCc2cc(C(=O)N3CCC(OC)CC3)no2)c2ccccc12	-	-	-	-	53
SMILES	D2 ag-1	D2 ag-2	D2 antag	D2 PAM-1	D2 PAM-2
CN(C)S(=O)(=O)N(CC(=O)NCCSCc1ccccc1)c1ccccc1	-	-	-	84.6!	-
O=C(Nc1ccc(-n2nncc2-c2ccco2)cc1)c1cccc(F)c1	-	-	42.0	-	-
COc1ccc(OCC(=O)NC2CC(=O)N(c3ccc4c(c3)OCCO4)C2)cc1 (stereo not drawn)	.	-	.	-	.
CC(C)Cc1cc(CN2CCCC(CO)(Cc3cccc(Cl)c3)C2)[nH]n1 (stereo not drawn)	-	-	53	-	-
COC(=O)Cn1c(=O)c2c(nc3n2CCN3c2ccc(F)cc2)n(C)c1=O	.	-	.	-	.
CSCSC1=C(C#N)C(c2ccc(Cl)cc2)C(C(C)=O)=C(C)N1 (stereo not drawn)	.	-	32	-	.
COc1cc(S(=O)(=O)N2CCCCC2)ccc1NC(=O)c1ccccc1Cl	-	-	-	48.4	-
O=C(OCc1nnc(-c2ccc([N+](=O)[O-])cc2)o1)C1CCN(C(=O)c2ccc(Cl)cc2)CC1	-	-	-	-	-
O=C1Cc2cc(CCN3CCN(c4nsc5ccccc45)CC3)c(Cl)cc2N1	.	-	84	-	.
CCn1c(=O)c([N+](=O)[O-])c(NCCN(C)C)c2ccccc21	-	-	59	-	-
C=CCn1c(O)c(C(CC)=NCc2cccnc2)c(=O)[nH]c1=O	-	-	42	-	-
CCOC(=O)c1cc2occc2n1Cc1ccc(F)cc1	-	-	34.2	-	-
CC1=C(n2nnc([N+](=O)[O-])n2)C(c2cccnc2)C(C#N)=C(N)O1 (stereo not drawn)	?	-	-	-	110
COc1ccc(NC(=O)C/C(C)=N/NC(=O)c2ccccn2)c(OC)c1	-	-	-	30	-
CCCN(C(=O)Cn1cnc2onc(-c3ccc(F)cc3)c2c1=O)c1cccc(Cl)c1	.	-	.	-	.
CCOc1ccc(NC(c2ccc(Cl)cc2)c2nnc(-c3cccc(F)c3)o2)cc1 (stereo not drawn)	.	-	.	-	.
COc1cc2c(cc1OC)CN(C(=O)CN1C(=O)c3ccc([N+](=O)[O-])cc3C1=O)CC2	-	-	-	-	60
CCOC(=O)c1ccc(NC(=O)CCCn2c(=O)c3cccn3c3cccnc32)cc1	.	-	.	-	.
O=C(c1cccnc1)N1CCN(Cc2cccc(F)c2)CC1	-	-	-	-	-
C=CCN1C2CCCC1CC(NC(=O)Nc1cccc(C(C)=O)c1)C2 (stereo not drawn)	-	-	33.2	-	-
Cc1ccc(Oc2cc([N+](=O)[O-])cc3c2C(=O)Nc2ccccc2O3)cc1	-	-	30.1	-	-
CCCCNC(=O)C(=O)Nc1ccc2c(c1)N(S(=O)(=O)c1cccs1)CCC2	-	.	.	.	-
CCCCCCn1c(-c2ccco2)nc2oc3cc(OC)ccc3c(=O)c2c1=O	-	-	-	30	-
O=C(Nc1cccc(F)c1)Nc1c[nH]c(=O)[nH]c1=O	-	-	-	-	-
O=C(NCC1CCCO1)c1nnc(Cc2ccc(F)cc2)o1 (stereo not drawn)	-	-	38.9	-	-
COCCCN1C(=O)C(CC(=O)NC2CCCC2)CC(C(=O)N2CCOCC2)=C1C (stereo not drawn)	-	.	.	.	-

Bioassay records deposited in PubChem by National Center for Advancing Translational Sciences (NCATS).
